Laboratory results from the supplement of paper PMC10849652.
The full data set covers some 7,900 targets. This sample favours those with a hit. About 0.6% of all pairs of compound and target were hits. A number with no mark means an inactive call.

What was measured:
Assay in all cases: log2 fold change, soluble protein after heating vs DMSO (PISA); higher = thermal stabilisation; K562 cells, 10 uM, 30 min; active = over 0.2 and 3.5 SD of the protein, either way, in both replicates (recomputed)
saracatinib = compound: CN1CCN(CCOc2cc(OC3CCOCC3)c3c(Nc4c(Cl)ccc5c4OCO5)ncnc3c2)CC1 [saracatinib]
Method in brief: (§1)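 K562 cells at 2×10^6 cells/mL were given 10 μM compound for 30 min. Aliquots then went through 3 min of heating across 48°C-58°C, were pooled, and were extracted in PBS with 0.5% NP-40 at 4°C, and the supernatant after 21,000xg for 90 min was quantified by TMTpro 16plex LC-MS/MS with channel sums equalised. Thermal stability relative to control samples, from duplicates, is given as log2 fold change.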

sotrastaurin = compound: CN1CCN(c2nc(C3=C(c4c[nH]c5ccccc45)C(=O)NC3=O)c3ccccc3n2)CC1 [sotrastaurin]
Method in brief: as §1

alvocidib = compound: CN1CC[C@H](c2c(O)cc(O)c3c(=O)cc(-c4ccccc4Cl)oc23)[C@H](O)C1 [alvocidib]
Method in brief: as §1

Tubastatin A = compound: CN1CCc2c(c3ccccc3n2Cc2ccc(C(=O)NO)cc2)C1 [Tubastatin A]
Method in brief: as §1

[1] = compound: CNC(=O)C1=CC=CC=C1NC2=NC(=NC=C2Cl)NC3=C(C=C(C=C3)N4CCOCC4)OC
Method in brief: as §1

rucaparib = compound: CNCc1ccc(-c2[nH]c3cc(F)cc4c3c2CCNC4=O)cc1 [rucaparib]
Method in brief: as §1

[2] = compound: CNc1nc(-c2ccc3c(N)n[nH]c3c2)cc(N2C[C@@H](C(=O)NC3CCCCC3)CC[C@H]2C)n1
Method in brief: as §1

encorafenib = compound: COC(=O)N[C@@H](C)CNc1nccc(-c2cn(C(C)C)nc2-c2cc(Cl)cc(NS(C)(=O)=O)c2F)n1 [encorafenib]
Method in brief: as §1

[3] = compound: COC1=CC=C(C=C1)CN2C=CC3=C2C=C(C=C3)C(=O)NO
Method in brief: as §1

filanesib = compound: CON(C)C(=O)N1N=C(c2cc(F)ccc2F)S[C@@]1(CCCN)c1ccccc1 [filanesib]
Method in brief: as §1

zotarolimus = compound: CO[C@H]1C[C@@H]2CC[C@@H](C)[C@@](O)(O2)C(=O)C(=O)N2CCCC[C@H]2C(=O)O[C@H]([C@H](C)C[C@@H]2CC[C@H](n3cnnn3)[C@H](OC)C2)CC(=O)[C@H](C)/C=C(\C)[C@@H](O)[C@@H](OC)C(=O)[C@H](C)C[C@H](C)/C=C/C=C/C=C/1C [zotarolimus]
Method in brief: as §1

idasanutlin = compound: COc1cc(C(=O)O)ccc1NC(=O)[C@@H]1N[C@@H](CC(C)(C)C)[C@](C#N)(c2ccc(Cl)cc2F)[C@H]1c1cccc(Cl)c1F [idasanutlin]
Method in brief: as §1

alisertib = compound: COc1cc(Nc2ncc3c(n2)-c2ccc(Cl)cc2C(c2c(F)cccc2OC)=NC3)ccc1C(=O)O [alisertib]
Method in brief: as §1

[4] = compound: COc1cc2nc(-c3cc(F)ccc3O)nc(N[C@@H]3CNC[C@H]3C(C)(C)O)c2cc1OC
Method in brief: as §1

gefitinib = compound: COc1cc2ncnc(Nc3ccc(F)c(Cl)c3)c2cc1OCCCN1CCOCC1 [gefitinib]
Method in brief: as §1

[5] = compound: COc1cccc2cc(-c3nc([C@H]4CC[C@H](C(=O)O)CC4)n4ncnc(N)c34)[nH]c12
Method in brief: as §1

lapatinib = compound: CS(=O)(=O)CCNCc1ccc(-c2ccc3ncnc(Nc4ccc(OCc5cccc(F)c5)c(Cl)c4)c3c2)o1 [lapatinib]
Method in brief: as §1

defactinib = compound: CNC(=O)c1ccc(Nc2ncc(C(F)(F)F)c(NCc3nccnc3N(C)S(C)(=O)=O)n2)cc1 [defactinib]
Method in brief: as §1

[6] = compound: COC(=O)[C@H](CCSC)NC(=O)C1=C(C=C(C=C1)NC[C@H](CS)N)C2=CC=CC=C2
Method in brief: as §1

pictilisib = compound: CS(=O)(=O)N1CCN(Cc2cc3nc(-c4cccc5[nH]ncc45)nc(N4CCOCC4)c3s2)CC1 [pictilisib]
Method in brief: as §1

TM7SF3 (UniProt Q9NS93)
Chain of UniProt Q9NS93 (Q9NS93 whole entry, looked up): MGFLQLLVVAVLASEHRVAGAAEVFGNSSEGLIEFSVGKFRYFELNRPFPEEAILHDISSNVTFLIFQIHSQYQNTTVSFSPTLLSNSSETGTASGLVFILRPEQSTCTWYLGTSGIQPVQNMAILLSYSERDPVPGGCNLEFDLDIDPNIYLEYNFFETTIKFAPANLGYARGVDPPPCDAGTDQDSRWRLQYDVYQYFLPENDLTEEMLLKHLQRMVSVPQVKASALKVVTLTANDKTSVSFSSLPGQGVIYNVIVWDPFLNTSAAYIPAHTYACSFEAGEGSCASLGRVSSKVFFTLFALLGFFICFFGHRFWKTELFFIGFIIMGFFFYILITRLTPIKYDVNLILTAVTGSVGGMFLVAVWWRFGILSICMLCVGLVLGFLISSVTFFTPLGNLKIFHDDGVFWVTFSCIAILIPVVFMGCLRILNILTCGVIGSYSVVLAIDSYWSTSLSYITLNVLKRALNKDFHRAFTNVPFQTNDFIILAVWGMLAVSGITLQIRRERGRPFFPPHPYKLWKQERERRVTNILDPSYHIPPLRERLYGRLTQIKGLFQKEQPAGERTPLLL
log2 fold change (saracatinib): 0.072
log2 fold change (sotrastaurin): 0.035
log2 fold change (alvocidib): 0.068
log2 fold change (Tubastatin A): -0.082
log2 fold change [1]: 0.039
log2 fold change (rucaparib): -0.077
log2 fold change [2]: -0.011
log2 fold change (encorafenib): 0.089
log2 fold change [3]: -0.002
log2 fold change (filanesib): -0.218
log2 fold change (zotarolimus): -0.042
log2 fold change (idasanutlin): -0.015
log2 fold change (alisertib): -0.217
log2 fold change [4]: 0.101
log2 fold change (gefitinib): -0.066
log2 fold change [5]: 0.248
log2 fold change (lapatinib): 0.014

SLC4A2 (UniProt P04920)
Chain of UniProt P04920 (P04920 whole entry, looked up): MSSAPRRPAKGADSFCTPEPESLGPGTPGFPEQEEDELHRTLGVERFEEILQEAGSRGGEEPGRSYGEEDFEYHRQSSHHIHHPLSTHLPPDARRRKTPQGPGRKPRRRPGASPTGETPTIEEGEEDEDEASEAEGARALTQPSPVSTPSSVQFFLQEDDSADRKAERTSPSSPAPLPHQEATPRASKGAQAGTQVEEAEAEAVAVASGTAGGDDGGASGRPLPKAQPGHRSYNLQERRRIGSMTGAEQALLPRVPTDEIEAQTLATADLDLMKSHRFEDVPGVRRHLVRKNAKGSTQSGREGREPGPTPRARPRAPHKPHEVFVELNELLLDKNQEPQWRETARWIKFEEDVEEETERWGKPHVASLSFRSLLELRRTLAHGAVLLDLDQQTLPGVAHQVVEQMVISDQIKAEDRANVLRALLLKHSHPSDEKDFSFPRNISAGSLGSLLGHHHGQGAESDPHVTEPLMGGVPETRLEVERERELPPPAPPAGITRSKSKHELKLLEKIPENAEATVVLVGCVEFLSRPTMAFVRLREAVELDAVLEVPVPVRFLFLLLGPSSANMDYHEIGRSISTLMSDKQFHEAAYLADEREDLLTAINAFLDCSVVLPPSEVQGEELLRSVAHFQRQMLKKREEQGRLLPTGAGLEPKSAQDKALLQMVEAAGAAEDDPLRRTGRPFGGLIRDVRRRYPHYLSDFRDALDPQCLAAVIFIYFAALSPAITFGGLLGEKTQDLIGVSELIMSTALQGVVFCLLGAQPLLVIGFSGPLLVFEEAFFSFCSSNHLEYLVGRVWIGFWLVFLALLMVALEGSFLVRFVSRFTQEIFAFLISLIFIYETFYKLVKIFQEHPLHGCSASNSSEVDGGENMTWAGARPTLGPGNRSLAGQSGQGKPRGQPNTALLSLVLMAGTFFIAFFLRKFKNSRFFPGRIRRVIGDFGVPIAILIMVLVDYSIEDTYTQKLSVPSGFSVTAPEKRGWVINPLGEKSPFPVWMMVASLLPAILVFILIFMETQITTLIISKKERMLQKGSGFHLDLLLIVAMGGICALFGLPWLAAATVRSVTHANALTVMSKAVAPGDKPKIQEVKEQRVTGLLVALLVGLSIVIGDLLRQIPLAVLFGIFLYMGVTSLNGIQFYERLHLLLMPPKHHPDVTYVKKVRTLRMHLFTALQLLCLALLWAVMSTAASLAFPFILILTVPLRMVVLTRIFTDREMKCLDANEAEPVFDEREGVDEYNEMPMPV
log2 fold change (saracatinib): 0.003
log2 fold change (sotrastaurin): -0.029
log2 fold change (alvocidib): -0.174
log2 fold change (Tubastatin A): 0.066
log2 fold change [1]: -0.006
log2 fold change (defactinib): 0.028
log2 fold change (rucaparib): 0.064
log2 fold change [2]: 0.008
log2 fold change (encorafenib): 0.085
log2 fold change [6]: -0.067
log2 fold change [3]: -0.088
log2 fold change (filanesib): -0.041
log2 fold change (zotarolimus): 0
log2 fold change (idasanutlin): -0.002
log2 fold change (alisertib): -0.016
log2 fold change [4]: 0.051
log2 fold change (gefitinib): -0.081
log2 fold change [5]: -0.003
log2 fold change (lapatinib): -0.023
log2 fold change (pictilisib): 0.128

STAT5A (UniProt P42229)
Chain of UniProt P42229 (P42229 whole entry, looked up): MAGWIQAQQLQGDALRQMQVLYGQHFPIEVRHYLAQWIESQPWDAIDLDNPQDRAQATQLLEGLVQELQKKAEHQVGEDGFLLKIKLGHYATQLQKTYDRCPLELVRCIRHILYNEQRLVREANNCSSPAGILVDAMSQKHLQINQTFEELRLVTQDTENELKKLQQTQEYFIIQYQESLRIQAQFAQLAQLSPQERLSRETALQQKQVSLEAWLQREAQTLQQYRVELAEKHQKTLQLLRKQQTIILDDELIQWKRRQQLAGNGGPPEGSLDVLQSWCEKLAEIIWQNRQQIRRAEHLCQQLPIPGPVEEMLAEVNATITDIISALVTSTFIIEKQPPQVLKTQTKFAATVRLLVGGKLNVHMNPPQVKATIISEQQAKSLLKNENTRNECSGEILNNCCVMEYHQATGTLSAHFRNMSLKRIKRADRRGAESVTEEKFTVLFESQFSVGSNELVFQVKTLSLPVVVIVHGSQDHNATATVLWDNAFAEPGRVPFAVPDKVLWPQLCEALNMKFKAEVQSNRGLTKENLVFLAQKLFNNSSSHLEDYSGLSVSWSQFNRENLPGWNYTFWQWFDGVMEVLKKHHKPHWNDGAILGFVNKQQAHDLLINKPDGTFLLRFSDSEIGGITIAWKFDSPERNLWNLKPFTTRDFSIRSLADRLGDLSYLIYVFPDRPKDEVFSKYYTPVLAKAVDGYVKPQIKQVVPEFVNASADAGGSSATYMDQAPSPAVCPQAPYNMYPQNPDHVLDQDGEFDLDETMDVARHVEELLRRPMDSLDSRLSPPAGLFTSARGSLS
log2 fold change (saracatinib): -0.093
log2 fold change (sotrastaurin): -0.14
log2 fold change (alvocidib): -0.151
log2 fold change (Tubastatin A): 0.088
log2 fold change [1]: -0.001
log2 fold change (defactinib): -0.273
log2 fold change (rucaparib): 0.006
log2 fold change [2]: 0.054
log2 fold change (encorafenib): 0.088
log2 fold change [6]: -0.059
log2 fold change [3]: 0.034
log2 fold change (filanesib): 0.018
log2 fold change (zotarolimus): 0.094
log2 fold change (idasanutlin): 0.032
log2 fold change (alisertib): -0.056
log2 fold change [4]: 0.009
log2 fold change (gefitinib): 0.047
log2 fold change [5]: -0.128
log2 fold change (lapatinib): 0
log2 fold change (pictilisib): -0.096

SLC27A1 (UniProt Q6PCB7)
Chain of UniProt Q6PCB7 (Q6PCB7 whole entry, looked up): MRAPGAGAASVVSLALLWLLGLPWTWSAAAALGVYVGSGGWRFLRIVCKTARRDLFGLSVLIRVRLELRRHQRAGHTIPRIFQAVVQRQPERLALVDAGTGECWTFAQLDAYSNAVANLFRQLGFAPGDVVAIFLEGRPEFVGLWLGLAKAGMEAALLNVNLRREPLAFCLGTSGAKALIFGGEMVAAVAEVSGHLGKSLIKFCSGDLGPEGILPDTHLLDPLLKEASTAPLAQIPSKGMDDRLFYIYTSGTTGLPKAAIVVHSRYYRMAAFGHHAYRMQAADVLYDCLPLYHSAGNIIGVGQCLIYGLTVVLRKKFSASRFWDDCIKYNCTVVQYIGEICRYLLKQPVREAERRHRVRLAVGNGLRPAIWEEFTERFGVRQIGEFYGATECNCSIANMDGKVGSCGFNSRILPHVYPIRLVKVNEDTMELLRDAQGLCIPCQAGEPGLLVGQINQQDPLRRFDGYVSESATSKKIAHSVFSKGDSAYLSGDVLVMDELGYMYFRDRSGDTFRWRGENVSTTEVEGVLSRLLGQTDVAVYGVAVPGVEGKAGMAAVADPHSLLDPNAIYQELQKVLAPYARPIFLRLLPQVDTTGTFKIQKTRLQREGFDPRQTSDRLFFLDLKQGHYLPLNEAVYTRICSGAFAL
log2 fold change (saracatinib): -0.007
log2 fold change (sotrastaurin): 0.013
log2 fold change (alvocidib): -0.203
log2 fold change (Tubastatin A): -0.252
log2 fold change [1]: -0.011
log2 fold change (defactinib): 0.064
log2 fold change [2]: 0.146
log2 fold change [6]: -0.183
log2 fold change [3]: -0.263
log2 fold change (filanesib): 0.118
log2 fold change (zotarolimus): 0.064
log2 fold change (idasanutlin): -0.038
log2 fold change (alisertib): 0.004
log2 fold change [4]: 0.069
log2 fold change (gefitinib): 0.016
log2 fold change [5]: -0.031
log2 fold change (lapatinib): 0.014

SRCAP (UniProt Q6ZRS2)
log2 fold change (saracatinib): 0.032
log2 fold change (sotrastaurin): -0.045
log2 fold change (alvocidib): -0.279
log2 fold change (Tubastatin A): -0.486 (active)
log2 fold change [1]: -0.069
log2 fold change (defactinib): -0.004
log2 fold change (rucaparib): -0.058
log2 fold change [2]: -0.028
log2 fold change (encorafenib): 0.009
log2 fold change [6]: -0.015
log2 fold change [3]: -0.083
log2 fold change (filanesib): 0.097
log2 fold change (zotarolimus): -0.02
log2 fold change (alisertib): -0.091
log2 fold change [4]: -0.067
log2 fold change (gefitinib): 0.198
log2 fold change [5]: 0.062
log2 fold change (lapatinib): 0.049
log2 fold change (pictilisib): 0.015

TENT5C (UniProt Q5VWP2)
Chain of UniProt Q5VWP2 (Q5VWP2 whole entry, looked up): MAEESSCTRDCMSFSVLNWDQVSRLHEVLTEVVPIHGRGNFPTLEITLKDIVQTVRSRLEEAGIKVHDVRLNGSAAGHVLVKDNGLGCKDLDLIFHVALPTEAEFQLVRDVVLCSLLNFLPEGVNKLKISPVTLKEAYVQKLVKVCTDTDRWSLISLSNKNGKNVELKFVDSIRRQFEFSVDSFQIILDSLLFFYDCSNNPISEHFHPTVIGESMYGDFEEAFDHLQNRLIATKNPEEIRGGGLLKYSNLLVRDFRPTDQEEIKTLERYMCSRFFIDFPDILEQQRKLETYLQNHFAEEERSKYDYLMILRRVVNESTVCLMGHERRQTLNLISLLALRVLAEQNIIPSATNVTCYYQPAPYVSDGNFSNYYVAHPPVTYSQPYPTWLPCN
log2 fold change (saracatinib): -0.127
log2 fold change (sotrastaurin): 0.035
log2 fold change (alvocidib): 0.115
log2 fold change (Tubastatin A): 0.004
log2 fold change [1]: -0.133
log2 fold change (defactinib): 0.071
log2 fold change (rucaparib): 0.171
log2 fold change [2]: -0.071
log2 fold change (encorafenib): 0.094
log2 fold change [6]: -0.011
log2 fold change [3]: -0.133
log2 fold change (filanesib): 0.049
log2 fold change (zotarolimus): -0.56 (active)
log2 fold change (alisertib): 0
log2 fold change [4]: 0.075
log2 fold change (gefitinib): 0.002
log2 fold change [5]: -0.021
log2 fold change (lapatinib): -0.092
log2 fold change (pictilisib): 0.168

STAM2 (UniProt O75886)
log2 fold change (saracatinib): -0.093
log2 fold change (sotrastaurin): -0.011
log2 fold change (alvocidib): -0.097
log2 fold change (Tubastatin A): -0.014
log2 fold change [1]: 0.035
log2 fold change (defactinib): -0.095
log2 fold change (rucaparib): -0.035
log2 fold change [2]: -0.02
log2 fold change (encorafenib): 0.027
log2 fold change [6]: -0.019
log2 fold change [3]: -0.006
log2 fold change (filanesib): 0.059
log2 fold change (zotarolimus): -0.018
log2 fold change (idasanutlin): -0.06
log2 fold change (alisertib): 0.015
log2 fold change [4]: 0.001
log2 fold change (gefitinib): 0.002
log2 fold change [5]: -0.066
log2 fold change (lapatinib): -0.018
log2 fold change (pictilisib): 0.055

TBK1 (UniProt Q9UHD2)
Chain of UniProt Q9UHD2 (Q9UHD2 whole entry, looked up): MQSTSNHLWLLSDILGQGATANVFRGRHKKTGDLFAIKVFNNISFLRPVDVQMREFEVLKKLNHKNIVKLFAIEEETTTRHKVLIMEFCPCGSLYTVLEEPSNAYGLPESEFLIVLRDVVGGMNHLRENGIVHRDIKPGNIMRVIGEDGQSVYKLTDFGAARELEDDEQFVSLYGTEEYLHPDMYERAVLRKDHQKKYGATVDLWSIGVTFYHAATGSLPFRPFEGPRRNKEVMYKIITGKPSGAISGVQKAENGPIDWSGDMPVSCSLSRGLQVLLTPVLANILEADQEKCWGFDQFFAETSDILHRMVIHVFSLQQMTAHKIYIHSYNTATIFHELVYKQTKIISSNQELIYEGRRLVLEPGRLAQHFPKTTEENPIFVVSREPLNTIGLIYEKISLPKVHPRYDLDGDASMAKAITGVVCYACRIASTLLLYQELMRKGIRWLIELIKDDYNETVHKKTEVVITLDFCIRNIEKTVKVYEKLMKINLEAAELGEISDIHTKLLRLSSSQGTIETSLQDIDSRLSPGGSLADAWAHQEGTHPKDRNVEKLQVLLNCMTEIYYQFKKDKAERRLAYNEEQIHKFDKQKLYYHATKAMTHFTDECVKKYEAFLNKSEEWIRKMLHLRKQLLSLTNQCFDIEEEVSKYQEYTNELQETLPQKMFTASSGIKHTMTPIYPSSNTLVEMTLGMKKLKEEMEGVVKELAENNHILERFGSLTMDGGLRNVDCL
log2 fold change (saracatinib): -0.026
log2 fold change (sotrastaurin): -0.063
log2 fold change (Tubastatin A): -0.014
log2 fold change [1]: 0.536 (active)
log2 fold change (defactinib): 0.079
log2 fold change (rucaparib): 0.106
log2 fold change [2]: -0.013
log2 fold change (encorafenib): 0.049
log2 fold change [6]: 0.001
log2 fold change [3]: -0.06
log2 fold change (filanesib): 0.05
log2 fold change (zotarolimus): -0.037
log2 fold change (idasanutlin): 0.046
log2 fold change (alisertib): 0.064
log2 fold change [4]: 0.087
log2 fold change (gefitinib): -0.098
log2 fold change [5]: 0.08
log2 fold change (lapatinib): -0.018
log2 fold change (pictilisib): 0.009
